Inconclusive results are not listed. Entries that show only a call come without a potency. Activity calls are given as the source filed them. The call rests on the fitted dose curve; in most records, active means well fitted cell-killing curve with a large enough effect; inconclusive means small, poorly fitted or top-dose-only effect, or effect the other way; inactive means no such curve, though single readings can be large or run the other way. Positions of bridges follow the written chain, without caps; N, C: chain ends. Non-standard residues stand in square brackets, D forms with d. Residues, ends and D or L forms follow the SMILES beside them. ξ: configuration not given here. *: point of attachment. Octanoyl(6-Me) = CCC(C)CCCCC(=O)*; ξThr(3R) = C[C@@H](O)C(N)C(=O)O; dDab = NCC[C@@H](N)C(=O)O; Dab = NCC[C@H](N)C(=O)O
Test: Quantitative High-Throughput drug screen in 47 multiple myeloma cell lines against the NCATS MIPE library collection: KMS28BM_JCRB cell viability assay (AID 1919874); further: nearly all actives have a fitted effect of over 35% in size
Conditions: CellTiter-Glo ATP, 48 h; series mostly up to 45.8 µM
Procedure, shortened: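 MIPE 4.0 approved/investigational drugs; 500 cells/well; 48 h 37 °C humidified 5% CO2; CTG luminescence readout; DMSO = 100%, media = 0% viability.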
Potency means the concentration at half of the fitted maximal effect.

Row | SMILES | Potency
1 | COc1cc(N2CCC(C(N)=O)CC2)ccc1Nc1nc(N)c(Cl)c(Nc2ccccc2S(=O)(=O)C(C)C)n1 | 0.833 µM (active)
2 | CC(=O)SCC(Cc1ccccc1)C(=O)NCC(=O)OCc1ccccc1 (configuration not stated) | 11.8 µM (active)
3 | Cc1onc(-c2ccccc2)c1C(=O)N[C@@H]1C(=O)N2[C@@H](C(=O)O)C(C)(C)S[C@@H]12 | inactive
4 | CCC(C)CCCCC(=O)N[C@@H](CCN)C(=O)NC(C(=O)N[C@H](CCN)C(=O)N[C@@H]1CCNC(=O)C([C@@H](C)O)NC(=O)[C@@H](CCN)NC(=O)[C@@H](CCN)NC(=O)[C@@H](CC(C)C)NC(=O)[C@H](Cc2ccccc2)NC(=O)[C@H](CCN)NC1=O)[C@@H](C)O (stereo partly drawn) ({Octanoyl(6-Me)}-[Dab][ξThr(3R)][dDab][dDab][Dab]F[dL][dDab][dDab][ξThr(3R)]; lactam 4-C) | inactive
5 | OC[C@H]1OC(O)C[C@@H](O)[C@H]1O (some centres not stated) | inactive
6 | Cn1cc(-c2ccc3ncc(Cc4ccc5ncccc5c4)n3n2)cn1 | inactive
7 | C[C@]12CCC(=O)C=C1[C@@H]1CC1[C@H]1[C@H]3[C@@H]4C[C@H]4[C@@]4(CCC(=O)O4)[C@@]3(C)CC[C@H]12 (some centres not stated) | 11.8 µM (active)
8 | CN1C(C(=O)Nc2ccccn2)=C(O)c2sc(Cl)cc2S1(=O)=O | inactive
9 | Cc1cncc2cccc(S(=O)(=O)N3CCCN(C(=O)CN)C[C@@H]3C)c12 | 1.18 µM (active)
10 | C[C@@]12C[C@@]3(O)O[C@@H](O1)[C@]1(COC(=O)c4ccccc4)[C@@H]3C[C@@]12O[C@@H]1O[C@H](CO)[C@@H](O)[C@H](O)[C@@H]1O | inactive
11 | CN(N=O)C(=O)N[C@H]1C(O)OC(CO)[C@@H](O)[C@H]1O (some centres not stated) | inactive
12 | C=CC1=C(C(=O)O)N2C(=O)[C@@H](NC(=O)C(=NO)c3csc(N)n3)[C@H]2SC1 | inactive
13 | CNC(=O)Nc1ccc(-c2nc(N3CC4CCC(C3)O4)c3cnn(C4CCC5(CC4)OCCO5)c3n2)cc1 | 0.0074 µM (active)
14 | CC1(C)[C@H](O[C@H]2O[C@H](C(=O)O)[C@@H](O)[C@H](O)[C@H]2O[C@@H]2O[C@H](C(=O)O)[C@@H](O)[C@H](O)[C@H]2O)CC[C@@]2(C)[C@H]1CC[C@]1(C)[C@H]2C(=O)C=C2[C@H]3C[C@@](C)(C(=O)O)CC[C@]3(C)CC[C@]21C | inactive
15 | NC(=O)c1ncn([C@@H]2O[C@H](CO)[C@@H](O)[C@@H]2O)c1N | inactive
16 | C[C@H](NC(=O)Cc1cc(F)cc(F)c1)C(=O)N[C@H](C(=O)OC(C)(C)C)c1ccccc1 | inactive
17 | O=C(Nc1ccc(Oc2ccnc3[nH]ccc23)c(F)c1)c1cccn(-c2ccc(F)cc2)c1=O | inactive
18 | O=C(O)C=Cc1ccc(Cn2ccnc2)cc1 | inactive
19 | Nc1cccc2c1C(=O)N(C1CCC(=O)NC1=O)C2=O (configuration not stated) | inactive

Row | SMILES | Potency
20 | CC(=O)NC(CS)C(=O)O (configuration not stated) | inactive
21 | N#CC(=C(N)Sc1ccc(N)cc1)c1ccccc1C(F)(F)F | inactive
22 | Nc1nc(N)c2nc(-c3cccc(O)c3)c(-c3cccc(O)c3)nc2n1 | 20.9 µM (active)
23 | CC(=O)OCC(=O)[C@@]1(O)CC[C@H]2[C@@H]3CCC4=CC(=O)CC[C@]4(C)[C@@H]3C(=O)C[C@@]21C | inactive
24 | O=C(O)C(=O)Nc1cccc(C2=NN=N[N]2)c1 | inactive
25 | CC(N[C@H]1CCCC[C@H]1NC(=O)c1ccc(Cl)cc1)c1cccc2ccccc12 (some centres not stated) | 18.7 µM (active)
26 | COc1cc(OC)c(NC(=O)Nc2cc(C)on2)cc1Cl | inactive
27 | O=S(=O)(O)CCSSCCS(=O)(=O)O | inactive
28 | CCCCC(=O)O[C@]1(C(=O)CO)[C@@H](C)C[C@H]2[C@@H]3CCC4=CC(=O)C=C[C@]4(C)[C@@]3(F)[C@@H](O)C[C@@]21C | inactive
29 | Nc1ccn(C[C@@H](CO)OCP(=O)(O)O)c(=O)n1 | inactive
30 | O=C(NCc1ccccc1)[C@H](Cc1ccccc1)NC(=O)[C@@H]1O[C@@H]1C(=O)NCCc1ccc(O)cc1 | inactive
31 | C=C[C@@H]1CN2CCC1C[C@H]2[C@H](O)c1ccnc2ccc(OC)cc12 (some centres not stated) | inactive
32 | C#C[C@]1(O)CC[C@@H]2[C@@H]3CCC4=CC(=O)CC[C@@H]4[C@H]3CC[C@@]21CC | inactive
33 | Nc1nc(=O)n([C@H]2C[C@H](O)[C@@H](CO)O2)cc1F | inactive
34 | c1cc(N[C@@H]2CCNC2)nc(-c2cnc3ccc(-c4cn[nH]c4)cn23)c1 | 23.5 µM (active)
35 | Cc1[nH]c(C=C2C(=O)Nc3ccccc32)c(C)c1CCC(=O)O | 14.8 µM (active)
36 | C[C@H](CCC(=O)O)[C@H]1CCC2C3C[C@H](O)[C@@H]4C[C@H](O)CC[C@]4(C)C3CC[C@@]21C (some centres not stated) | inactive
37 | COc1ccc(C=Cc2cc(OC)c(OC)c(OC)c2)cc1NC(=O)[C@H](N)CO | 0.0118 µM (active)

— PubChem BioAssay (NCATS)
